Measured values as given in ChEMBL document CHEMBL1201862, “PubChem BioAssay data set” (2004).
The whole screen tested about 18,000 compounds, of which about 1,200 (6.7%) were called active. Inconclusive results (about 16%) are left out. This is one part of a sample in which actives are shown more often than they occur. The rule behind the calls is not given here.

Assay: qHTS for Inhibitors of binding or entry into cells for Marburg Virus.

| Compound | Potency |
| --- | --- |
| COC[C@@H]([C@H](O)[C@H](O)C(=O)NCC[C@H](C)c1nc(/C=C/C[C@@H]2O[C@]3(C[C@@H](O)[C@@H]2C)O[C@H]([C@H](C[C@H](O)[C@H](C)[C@H](O)[C@H](C)/C=C(C)/C(C)=C/C=C/C(C)=C\C#N)OC)[C@H](OP(=O)(O)O)C3(C)C)co1)N(C)C | 0.0411 µM (active) |
| NITROPRUSSIDE, CHEMBL2097081 | inactive; 562.3 nM |
| COC(=O)[C@H]1[C@H]2C[C@@H]3c4[nH]c5cc(OC)ccc5c4CCN3C[C@H]2C[C@@H](OC(=O)c2cc(OC)c(OC)c(OC)c2)[C@@H]1OC | 355 µM (active) |
